The structures appear in SMILES notation.

Details in all cases: Compound concentration 20.0 uM
Assay [1] concerns the target Tyrosine-protein kinase ABL1 (Homo sapiens) (UniProt P00519).
Assay [2] concerns the target Bromodomain-containing protein 4 (Homo sapiens) (UniProt O60885).
Assay [3] addresses Cyclin-dependent kinase 2 (Homo sapiens) (UniProt P24941).
Assay [4] addresses Casein kinase I isoform delta (Homo sapiens) (UniProt P48730).
Assay [5] addresses Glycogen synthase kinase-3 beta (Homo sapiens) (UniProt P49841).
Assay [6] addresses Mitogen-activated protein kinase 1 (Homo sapiens) (UniProt P28482).
Assay [7] concerns the target T1, Aurora kinase A (Homo sapiens) (UniProt O14965).
T1 sequence (whole entry): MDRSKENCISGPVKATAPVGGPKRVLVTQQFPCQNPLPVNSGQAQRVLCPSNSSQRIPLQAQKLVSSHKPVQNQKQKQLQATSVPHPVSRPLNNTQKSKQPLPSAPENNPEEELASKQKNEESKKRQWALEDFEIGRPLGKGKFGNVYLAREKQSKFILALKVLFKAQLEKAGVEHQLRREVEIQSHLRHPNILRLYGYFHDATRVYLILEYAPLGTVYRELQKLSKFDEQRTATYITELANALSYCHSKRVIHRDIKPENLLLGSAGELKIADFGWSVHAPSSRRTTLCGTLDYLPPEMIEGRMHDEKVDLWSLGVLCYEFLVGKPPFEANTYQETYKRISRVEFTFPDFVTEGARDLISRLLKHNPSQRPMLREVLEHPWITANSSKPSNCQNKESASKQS

The target of assay [8] is T2, Transcription intermediary factor 1-alpha (Homo sapiens) (UniProt O15164).
T2 sequence (whole entry): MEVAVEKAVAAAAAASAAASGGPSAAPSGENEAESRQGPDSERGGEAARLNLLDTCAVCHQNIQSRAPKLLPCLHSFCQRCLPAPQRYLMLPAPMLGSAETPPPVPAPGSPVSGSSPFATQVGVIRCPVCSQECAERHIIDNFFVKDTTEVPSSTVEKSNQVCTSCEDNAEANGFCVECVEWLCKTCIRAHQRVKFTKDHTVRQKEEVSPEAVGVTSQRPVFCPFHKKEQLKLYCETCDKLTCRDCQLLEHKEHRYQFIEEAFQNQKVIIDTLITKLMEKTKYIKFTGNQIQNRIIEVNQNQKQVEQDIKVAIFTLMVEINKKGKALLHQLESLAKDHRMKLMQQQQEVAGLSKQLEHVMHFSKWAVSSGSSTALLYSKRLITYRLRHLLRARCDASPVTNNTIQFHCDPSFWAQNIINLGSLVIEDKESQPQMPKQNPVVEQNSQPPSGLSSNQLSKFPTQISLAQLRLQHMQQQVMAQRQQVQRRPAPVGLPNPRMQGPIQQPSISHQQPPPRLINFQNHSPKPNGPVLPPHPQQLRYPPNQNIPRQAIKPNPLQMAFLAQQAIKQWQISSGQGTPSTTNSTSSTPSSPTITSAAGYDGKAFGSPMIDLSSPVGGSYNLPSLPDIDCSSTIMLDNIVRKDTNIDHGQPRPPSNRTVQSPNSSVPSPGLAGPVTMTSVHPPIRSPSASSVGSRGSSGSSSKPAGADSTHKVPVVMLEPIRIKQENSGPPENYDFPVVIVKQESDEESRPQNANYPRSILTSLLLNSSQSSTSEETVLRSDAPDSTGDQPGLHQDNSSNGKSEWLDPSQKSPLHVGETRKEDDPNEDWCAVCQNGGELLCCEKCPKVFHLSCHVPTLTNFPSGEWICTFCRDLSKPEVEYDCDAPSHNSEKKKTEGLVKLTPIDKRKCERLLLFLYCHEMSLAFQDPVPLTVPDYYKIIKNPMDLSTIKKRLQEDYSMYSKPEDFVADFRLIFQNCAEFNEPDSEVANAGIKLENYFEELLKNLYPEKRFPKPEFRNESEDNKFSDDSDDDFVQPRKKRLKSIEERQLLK

Mitogen-activated protein kinase 1 (Homo sapiens), sequence (P28482 whole entry): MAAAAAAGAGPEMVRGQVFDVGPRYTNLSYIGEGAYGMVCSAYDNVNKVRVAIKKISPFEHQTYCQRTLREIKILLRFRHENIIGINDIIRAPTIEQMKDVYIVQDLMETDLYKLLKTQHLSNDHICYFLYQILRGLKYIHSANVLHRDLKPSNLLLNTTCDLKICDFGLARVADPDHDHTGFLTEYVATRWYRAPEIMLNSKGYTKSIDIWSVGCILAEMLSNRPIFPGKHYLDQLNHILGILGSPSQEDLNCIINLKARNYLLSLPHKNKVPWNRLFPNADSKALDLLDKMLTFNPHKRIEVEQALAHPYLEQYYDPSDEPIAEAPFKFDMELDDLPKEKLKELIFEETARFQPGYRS
Tyrosine-protein kinase ABL1 (Homo sapiens), sequence (P00519 whole entry): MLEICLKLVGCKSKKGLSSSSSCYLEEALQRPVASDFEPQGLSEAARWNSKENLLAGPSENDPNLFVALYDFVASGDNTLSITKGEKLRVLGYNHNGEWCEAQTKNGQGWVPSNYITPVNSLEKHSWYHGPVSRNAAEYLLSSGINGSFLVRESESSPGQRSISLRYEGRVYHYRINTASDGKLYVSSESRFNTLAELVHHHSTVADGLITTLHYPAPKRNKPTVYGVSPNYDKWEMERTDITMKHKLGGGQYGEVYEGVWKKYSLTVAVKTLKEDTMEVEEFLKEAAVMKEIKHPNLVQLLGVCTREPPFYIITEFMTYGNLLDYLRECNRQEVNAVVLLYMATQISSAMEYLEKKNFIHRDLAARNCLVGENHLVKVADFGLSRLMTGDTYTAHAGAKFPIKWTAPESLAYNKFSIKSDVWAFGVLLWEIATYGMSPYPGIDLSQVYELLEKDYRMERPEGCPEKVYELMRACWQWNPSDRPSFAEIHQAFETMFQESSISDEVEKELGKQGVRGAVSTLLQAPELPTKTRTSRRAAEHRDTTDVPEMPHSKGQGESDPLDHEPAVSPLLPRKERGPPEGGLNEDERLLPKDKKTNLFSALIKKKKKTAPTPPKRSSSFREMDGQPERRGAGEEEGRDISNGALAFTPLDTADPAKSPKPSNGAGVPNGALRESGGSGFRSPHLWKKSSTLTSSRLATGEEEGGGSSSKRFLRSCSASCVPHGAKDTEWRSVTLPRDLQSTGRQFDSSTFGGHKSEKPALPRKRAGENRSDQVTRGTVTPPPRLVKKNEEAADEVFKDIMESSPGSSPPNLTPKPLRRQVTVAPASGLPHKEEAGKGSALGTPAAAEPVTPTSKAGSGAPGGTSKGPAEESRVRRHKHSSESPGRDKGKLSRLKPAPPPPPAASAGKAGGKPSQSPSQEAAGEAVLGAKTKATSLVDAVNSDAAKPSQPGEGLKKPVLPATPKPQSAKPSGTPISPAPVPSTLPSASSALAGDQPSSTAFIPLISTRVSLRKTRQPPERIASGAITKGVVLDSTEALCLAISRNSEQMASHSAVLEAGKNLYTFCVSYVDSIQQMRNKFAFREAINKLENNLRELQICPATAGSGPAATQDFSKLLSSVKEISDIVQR
Casein kinase I isoform delta (Homo sapiens), sequence (P48730 whole entry, looked up, canonical isoform): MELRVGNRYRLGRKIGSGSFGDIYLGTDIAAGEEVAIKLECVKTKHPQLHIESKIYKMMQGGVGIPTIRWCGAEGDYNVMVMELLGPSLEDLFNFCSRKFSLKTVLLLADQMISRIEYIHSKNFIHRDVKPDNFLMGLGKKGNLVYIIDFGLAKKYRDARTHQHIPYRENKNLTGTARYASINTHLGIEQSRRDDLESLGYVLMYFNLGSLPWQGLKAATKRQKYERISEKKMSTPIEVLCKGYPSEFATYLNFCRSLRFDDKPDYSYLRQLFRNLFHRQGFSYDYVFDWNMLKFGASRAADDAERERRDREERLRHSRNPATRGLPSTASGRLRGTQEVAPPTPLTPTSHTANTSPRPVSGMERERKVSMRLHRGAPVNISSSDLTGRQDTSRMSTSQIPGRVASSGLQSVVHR
Glycogen synthase kinase-3 beta (Homo sapiens), sequence (P49841 whole entry, looked up): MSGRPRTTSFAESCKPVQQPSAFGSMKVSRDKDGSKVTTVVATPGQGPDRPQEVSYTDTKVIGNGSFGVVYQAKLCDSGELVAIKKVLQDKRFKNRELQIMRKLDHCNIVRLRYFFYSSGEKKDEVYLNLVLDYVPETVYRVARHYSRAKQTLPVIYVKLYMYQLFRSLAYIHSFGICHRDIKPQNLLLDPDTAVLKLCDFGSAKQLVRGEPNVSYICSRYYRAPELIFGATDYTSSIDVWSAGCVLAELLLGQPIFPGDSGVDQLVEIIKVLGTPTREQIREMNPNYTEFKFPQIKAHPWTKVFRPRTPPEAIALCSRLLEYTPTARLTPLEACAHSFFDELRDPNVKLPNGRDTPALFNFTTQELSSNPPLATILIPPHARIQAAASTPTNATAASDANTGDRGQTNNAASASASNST

For the molecule `O=C(NCCCn1ccnc1)c1cc2nc(-c3ccccc3)cc(-c3ccccc3)n2n1`, the shift in melting temperature (ΔTm) (in general, the shift of the melting midpoint relative to a reference) in assay [1] was 0.26 °C; in assay [2], -2.23 °C; in assay [3], -0.13 °C; in assay [4], 0.15 °C; in assay [5] it was -0.59 °C; in assay [6] it was -2.4 °C. The thermal shift (ΔTm) in assay [7] was -0.86 °C; in assay [8], -0.04 °C.
Consider `CNC(=O)N1CCc2c(c(N3CCCc4cc(-c5cnn(C)c5)c(C(F)F)cc43)nn2C2CCOCC2)C1`, for which the thermal shift (ΔTm) is 0.09 °C in assay [1]; 1.4 °C in assay [2]; 0.2 °C in assay [3]; 0.34 °C in assay [4]; -0.47 °C in assay [5]; -0.36 °C in assay [6]. The values for the ΔTm in assay [7] and in assay [8] were -1.06 °C and -2.05 °C, respectively.
Take `O=C(NO)c1ccc(CN2CCCc3cc(Cl)ccc32)cc1`: the ΔTm in assay [1] is 0.31 °C; in assay [2], -1.3 °C; in assay [3], -0.96 °C; in assay [4], -0.07 °C; in assay [5], 0.96 °C; in assay [6], -0.12 °C. The thermal shift (ΔTm) in assay [7] was -0.45 °C; in assay [8], -1.53 °C.
For the molecule `COc1ccc(-c2ccc3c(c2)COC3=O)n2nc(C3(C(=O)OCC(C)C)CC3)nc12`, the ΔTm in assay [1] was 0.4 °C; in assay [2] it was 2.58 °C; in assay [3], 0.54 °C; in assay [4], 0.04 °C; in assay [5] it was -0.38 °C; in assay [6], 1.36 °C. The figures for the ΔTm in assay [7] and in assay [8] were -1.67 °C and 0.5 °C, respectively.
With `Cc1cc(C)nc(SCC(=O)Nc2ncc(Cc3cccc(OCc4cn(Cc5ccccc5)nn4)c3)s2)n1`, the thermal shift (ΔTm) in assay [1] was -4.58 °C; in assay [2], -6.78 °C; in assay [3] it was -3.98 °C; in assay [4], -2.38 °C; in assay [5], -0.77 °C; in assay [6] it was 0.65 °C. Further, the shift in melting temperature (ΔTm) was -2.36 °C in assay [7] and 3.08 °C in assay [8].
In the case of `O=C(COc1ccc(-c2oc3cc(O)c(C(=O)O)cc3c2C#Cc2cccc(Cl)c2)cc1)NC1CC1`, the thermal shift (ΔTm) in assay [1] was 0.23 °C; in assay [2], -1.93 °C; in assay [3], 0.55 °C; in assay [4], 0.15 °C; in assay [5], -0.41 °C; in assay [6], -0.57 °C. The ΔTm in assay [7] is -0.11 °C; in assay [8], -0.84 °C.
For the molecule `Cc1cc(Cn2c(=O)n(Cc3cnc(C)s3)c(=O)c3cc(S(=O)(=O)NC4(C)CC4)ccc32)n(C)n1`, the ΔTm in assay [1] was 0.2 °C; in assay [2], -4.6 °C; in assay [3], 0.24 °C; in assay [4] it was 0.39 °C; in assay [5] it was -0.6 °C; in assay [6], 0.1 °C. Moreover, the thermal shift (ΔTm) in assay [7] is -3.34 °C; in assay [8], -1.26 °C.
In the case of `COc1ccc(CNc2nc(N3CCC[C@H]3CO)ncc2C(=O)NCc2ncccn2)cc1Cl`, the shift in melting temperature (ΔTm) in assay [1] was 0.44 °C; in assay [2], -1.19 °C; in assay [3] it was -0.26 °C; in assay [4], 0.12 °C; in assay [5], 0.12 °C; in assay [6], 0.04 °C. Besides, the ΔTm in assay [7] was -1.84 °C; in assay [8], -0.51 °C.
Regarding `N[C@H](C(=O)O)[C@H](OCc1cccc(NC(=O)c2ccc(C(F)(F)F)cc2)c1)C(=O)O`, the shift in melting temperature (ΔTm) is 0.24 °C in assay [1]; -3.61 °C in assay [2]; -0.09 °C in assay [3]; -0.32 °C in assay [4]; -0.8 °C in assay [5]; 0.12 °C in assay [6]. Further, the shift in melting temperature (ΔTm) in assay [7] was -2.5 °C; in assay [8] it was 0.13 °C.
For the molecule `O=c1[nH][nH]c(=O)c2cc(OCc3ccsc3)ccc12`, the ΔTm in assay [1] was 1.93 °C; in assay [2], -2.87 °C; in assay [3] it was 0.73 °C; in assay [4] it was -0.03 °C; in assay [5] it was 0.96 °C; in assay [6] it was 0.65 °C. Further, the shift in melting temperature (ΔTm) is -1.5 °C in assay [7] and 0.51 °C in assay [8].
On to `CCC(CC)N(CCN(C)C(=O)CCC(=O)O)Cc1cccc(C(=O)Nc2sc3c(c2C(=O)c2cnn(-c4ccc(Cl)c(C(F)(F)F)c4)c2)CCC(C)(C)C3)c1`, for which the shift in melting temperature (ΔTm) in assay [1] was -0.27 °C; in assay [2] it was 1.72 °C; in assay [3] it was -0.99 °C; in assay [4] it was -8.05 °C; in assay [5] it was -4.31 °C; in assay [6], -1.59 °C. The ΔTm in assay [7] is -8.72 °C; in assay [8], 1.42 °C.
